Among the data in PubChem BioAssay (Tox21) are Potency and activity change, negative = inhibition values, retold here.

Structures are written as SMILES. “And” between values parts separate entries of the source, which are not always exact repeats. Equal values may be shown once. Results filed as inconclusive are left out. Where a structure was tested more than once in an assay, its records may differ in their call. The source made the active and inactive calls. The call rests on the fitted dose curve; in most records, active means well fitted curve in the direction sought with a large enough effect in the repeat runs; inconclusive means weak or mixed curves; inactive means no such curve, though single readings can be large; an effect the other way counts as inactive or inconclusive.

For assay [1], the target named is Cytochrome P450 2C9 (Homo sapiens) (UniProt P11712). Put plainly: Cytochrome P450 Family 2 Subfamily C Member 9 (CYP2C9) small molecule antagonists: luciferase reporter qHTS assay (AID 1671198). Conditions: P450-Glo CYP2C9 enzyme assay, luciferin luminescence; series mostly up to 115 µM. The essentials: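 P450-Glo proluciferin substrate with CYP2C9 enzyme; 10 min RT preincubation, then NADPH regeneration 1 h at 37C; luciferin detection reagent 20 min RT, luminescence in relative luminescence units.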
On the technique in general: A reporter such as luciferase makes a cellular process visible.

The target in assay [2] is Cytochrome P450 1A2 (Homo sapiens) (UniProt P05177). Put plainly: Cytochrome P450 Family 1 Subfamily A Member 2 (CYP1A2) small molecule antagonists: luciferase reporter qHTS assay (AID 1671199). Conditions: P450-Glo CYP1A2 enzyme, luciferin luminescence, 1 h; series mostly up to 115 µM. Summed up:
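Human CYP1A2 activity measured with a P450-Glo proluciferin substrate; compounds in DMSO preincubated 10 min at room temperature with enzyme-substrate mix, then NADPH regeneration system added for 1 h. Luciferin detection reagent, 20 min, luminescence read.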

Assay [3] deals with Voltage-gated inwardly rectifying potassium channel KCNH2 (Homo sapiens) (UniProt Q12809). Put plainly: Human Ether-a-go-go-Related Gene (hERG) channel small molecule antagonists: fluorescence cell-based qHTS assay (AID 1671200).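 On activity change, negative = inhibition: hERG-expressing U2OS cells given a thallium stimulus after FluxOR II dye loading.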 The settings on record: hERG-U2OS cells, FluxOR thallium flux fluorescence; series mostly up to 76.8 µM. The essentials:
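Read-out: thallium influx as a surrogate for potassium, tracked as fluorescence (480 nm ex/540 nm em) every second for 2 min after Stimulus Buffer addition in dye-loaded hERG-U2OS cells.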

The target in assay [4] is Cytochrome P450 3A4 (Homo sapiens) (UniProt P08684). Put plainly: Cytochrome P450 Family 3 Subfamily A Member 4 (CYP3A4) small molecule antagonists: luciferase reporter qHTS assay (AID 1671201). Conditions: P450-Glo CYP3A4 enzyme, luciferin luminescence, 1 h; series mostly up to 115 µM. Summed up: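 Luminescent readout (RLU) proportional to CYP3A4 activity, from luciferin generated off a proluciferin substrate. Enzyme–substrate mix plus compound 10 min at room temp, NADPH regeneration 1 h, detection reagent 20 min.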
Further: nearly all actives have a fitted effect of over 50% in size.
On the % scale 0 is the no-effect control and ±100 the full control effect; potency means the concentration at half of the fitted maximal effect.

Cytochrome P450 2C9 (Homo sapiens), sequence (P11712 whole entry, looked up): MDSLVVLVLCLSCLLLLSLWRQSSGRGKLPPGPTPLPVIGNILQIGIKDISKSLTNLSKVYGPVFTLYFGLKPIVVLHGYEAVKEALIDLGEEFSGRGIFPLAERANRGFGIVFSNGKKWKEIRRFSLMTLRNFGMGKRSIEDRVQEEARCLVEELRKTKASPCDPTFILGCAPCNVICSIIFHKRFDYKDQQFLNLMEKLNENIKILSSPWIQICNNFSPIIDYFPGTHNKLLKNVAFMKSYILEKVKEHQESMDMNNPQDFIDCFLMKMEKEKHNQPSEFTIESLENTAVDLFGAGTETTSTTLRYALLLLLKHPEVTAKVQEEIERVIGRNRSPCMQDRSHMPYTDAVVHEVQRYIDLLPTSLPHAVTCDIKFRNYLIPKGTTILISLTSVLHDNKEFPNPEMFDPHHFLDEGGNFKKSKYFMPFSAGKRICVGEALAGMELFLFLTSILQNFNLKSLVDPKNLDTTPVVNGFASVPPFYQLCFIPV
Cytochrome P450 3A4 (Homo sapiens), sequence (P08684 whole entry, looked up): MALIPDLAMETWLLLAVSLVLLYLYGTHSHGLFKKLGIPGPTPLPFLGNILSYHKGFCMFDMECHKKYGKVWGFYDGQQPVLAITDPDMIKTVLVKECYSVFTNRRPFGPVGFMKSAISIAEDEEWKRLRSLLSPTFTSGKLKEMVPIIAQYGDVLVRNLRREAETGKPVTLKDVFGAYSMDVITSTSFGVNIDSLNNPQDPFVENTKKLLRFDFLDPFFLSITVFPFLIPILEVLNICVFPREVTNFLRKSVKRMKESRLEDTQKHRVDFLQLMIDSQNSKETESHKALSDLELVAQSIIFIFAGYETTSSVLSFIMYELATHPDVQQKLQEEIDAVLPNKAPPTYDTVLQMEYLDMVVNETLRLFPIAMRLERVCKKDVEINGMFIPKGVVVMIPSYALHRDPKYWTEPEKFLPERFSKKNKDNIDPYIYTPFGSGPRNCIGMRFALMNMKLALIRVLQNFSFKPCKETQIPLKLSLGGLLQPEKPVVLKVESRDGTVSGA
Cytochrome P450 1A2 (Homo sapiens), sequence (P05177 whole entry, looked up): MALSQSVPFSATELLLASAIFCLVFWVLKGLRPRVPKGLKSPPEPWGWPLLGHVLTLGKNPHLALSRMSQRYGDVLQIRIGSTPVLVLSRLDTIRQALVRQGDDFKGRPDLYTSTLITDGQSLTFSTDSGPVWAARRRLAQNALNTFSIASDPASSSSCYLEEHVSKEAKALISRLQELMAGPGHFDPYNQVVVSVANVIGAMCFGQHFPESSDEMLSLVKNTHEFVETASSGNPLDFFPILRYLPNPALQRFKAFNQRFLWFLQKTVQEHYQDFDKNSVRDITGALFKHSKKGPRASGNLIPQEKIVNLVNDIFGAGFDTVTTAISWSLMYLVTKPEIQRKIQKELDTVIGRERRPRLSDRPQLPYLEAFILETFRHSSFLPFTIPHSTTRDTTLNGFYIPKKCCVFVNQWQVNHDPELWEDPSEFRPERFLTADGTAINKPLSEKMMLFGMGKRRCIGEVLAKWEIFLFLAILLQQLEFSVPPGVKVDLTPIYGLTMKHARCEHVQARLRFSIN
Voltage-gated inwardly rectifying potassium channel KCNH2 (Homo sapiens), sequence (Q12809 whole entry, looked up): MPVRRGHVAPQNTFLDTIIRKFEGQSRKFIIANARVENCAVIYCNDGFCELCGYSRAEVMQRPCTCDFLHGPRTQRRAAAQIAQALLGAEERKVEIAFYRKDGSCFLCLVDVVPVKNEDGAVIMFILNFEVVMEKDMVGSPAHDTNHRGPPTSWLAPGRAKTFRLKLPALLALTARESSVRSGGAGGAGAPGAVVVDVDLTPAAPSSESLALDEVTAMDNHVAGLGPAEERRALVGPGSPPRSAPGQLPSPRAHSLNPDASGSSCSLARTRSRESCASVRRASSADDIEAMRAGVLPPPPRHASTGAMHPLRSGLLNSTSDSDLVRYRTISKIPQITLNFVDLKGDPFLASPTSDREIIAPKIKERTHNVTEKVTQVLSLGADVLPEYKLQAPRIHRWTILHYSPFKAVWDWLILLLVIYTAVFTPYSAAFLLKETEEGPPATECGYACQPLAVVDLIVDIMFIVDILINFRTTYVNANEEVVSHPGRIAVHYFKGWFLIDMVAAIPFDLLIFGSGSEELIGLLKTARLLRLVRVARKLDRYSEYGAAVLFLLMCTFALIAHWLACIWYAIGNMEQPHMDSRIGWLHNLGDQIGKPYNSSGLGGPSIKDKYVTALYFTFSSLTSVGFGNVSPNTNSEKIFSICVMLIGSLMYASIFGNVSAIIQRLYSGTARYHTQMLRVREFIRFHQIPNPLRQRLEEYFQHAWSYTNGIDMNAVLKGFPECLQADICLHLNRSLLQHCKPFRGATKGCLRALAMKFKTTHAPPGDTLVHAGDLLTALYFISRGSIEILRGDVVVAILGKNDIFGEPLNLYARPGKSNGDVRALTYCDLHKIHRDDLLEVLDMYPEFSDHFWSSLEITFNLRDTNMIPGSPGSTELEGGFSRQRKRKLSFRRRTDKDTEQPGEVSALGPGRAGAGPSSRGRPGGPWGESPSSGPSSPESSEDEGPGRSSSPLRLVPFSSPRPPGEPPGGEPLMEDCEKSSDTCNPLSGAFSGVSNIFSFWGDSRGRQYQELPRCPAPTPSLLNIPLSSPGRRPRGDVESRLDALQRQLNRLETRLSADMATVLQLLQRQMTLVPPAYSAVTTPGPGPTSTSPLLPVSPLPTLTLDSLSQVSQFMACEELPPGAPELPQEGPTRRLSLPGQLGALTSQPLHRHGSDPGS

Consider `CCCCCCCCCCCCCCCC`, for which the Potency in assay [1] is 39.9 µM (active). Moreover, the Potency entry in assay [2], in assay [3] and in assay [4] was “inactive” each time.

In the case of `CC[N+](CC)(CC)Cc1ccccc1`, the Potency entry in assay [1], in assay [2] and in assay [4] was “inactive” each time.

With `CCOC(=O)[C@@](C)(N)Cc1ccc(O)c(O)c1`, the Potency result in assay [1], in assay [2], in assay [3] and in assay [4] was “inactive” throughout.

With `Cc1cc(=O)[nH]c(=O)[nH]1`, the Potency entry in assay [1], in assay [2], in assay [3] and in assay [4] was “inactive” each time.

For `O=C1OC(=O)c2cccc3cccc1c23`, the Potency result in assay [1] and in assay [4] was “inactive” in each case. In addition, the Potency in assay [2] was 35.9 µM (active).

For `O=C=NCc1cccc(CN=C=O)c1`, the Potency in assay [1] was 6.74 µM (active); in assay [4], 4.25 µM (active). The results for the activity change, negative = inhibition in assay [2] and in assay [3] were -18.9% [at 23.6 µM] (inactive) and 0.993% [at 15.8 µM] (inactive), respectively.

Turning to `CCc1cccc(C)c1`, the Potency entry in assay [1], in assay [2], in assay [3] and in assay [4] was “inactive” each time.

Turning to `Clc1ccc(C(c2ccccc2Cl)C(Cl)Cl)cc1` (configuration not stated), the Potency in assay [1] is 20 µM (active) and 9.77 µM (active). Besides, the Potency entry in assay [2] and in assay [4] was “inactive” each time.

Consider `CCc1c(Br)c(Br)c(Br)c(Br)c1Br`, for which the Potency result in assay [1], in assay [3] and in assay [4] was “inactive” each time. The Potency in assay [2] is 11.2 µM (active).

For the compound `CCOB(OCC)OCC`, the Potency entry in assay [1], in assay [2], in assay [3] and in assay [4] was “inactive” each time.

Consider `C=C1C(C)(C)[C@@]2(Cl)C(Cl)[C@]1(Cl)C(Cl)(Cl)C2(Cl)Cl` (some centres not stated), for which the Potency was 13.9 µM (active) in assay [1], 39.2 µM (active) in assay [2], 27 µM (active) in assay [3] and 0.985 µM (active) in assay [4].

For the compound `C=C/C=C/C=C/CCCCC`, the Potency in assay [1] and in assay [4] was 16.9 µM (active) each time. In addition, the activity change, negative = inhibition in assay [2] is -9.41% [at 23.6 µM] (inactive); in assay [3] it was -12.1% [at 15.8 µM] (inactive).

For the compound `NC(=O)c1ccccc1N`, the Potency result in assay [1], in assay [3] and in assay [4] was “inactive” each time. The Potency in assay [2] was 31.9 µM (active).

As to `Cc1cncc(C)c1`, the Potency result in assay [1], in assay [2], in assay [3] and in assay [4] was “inactive” in each case.

As for `CCC(=O)CC(C)CC` (configuration not stated), the activity change, negative = inhibition in assay [1] is -10.1% [at 0.435 µM] (inactive); in assay [2], -14.4% [at 0.435 µM] (inactive); in assay [3] it was 2.31% [at 0.29 µM] (inactive); in assay [4], -0.0732% [at 0.435 µM] (inactive).

Consider `C=C(C)C(=O)OCCC[Si](Cl)(Cl)Cl`, for which the Potency in assay [1] was 22.7 µM (active); in assay [4], 12.7 µM (active). Further, the Potency result in assay [2] was “inactive”.

Regarding `CC(=O)Oc1ccc(C2(c3ccc(OC(C)=O)cc3)Oc3ccccc3NC2=O)cc1`, the Potency in assay [1] was 2.45 µM (active). Further, the Potency entry in assay [2], in assay [3] and in assay [4] was “inactive” in each case.

For the compound `c1ccc2c(c1)CCC2`, the Potency entry in assay [1], in assay [2], in assay [3] and in assay [4] was “inactive” throughout.

With `Oc1ccc(-c2ccccc2)c(Cl)c1`, the Potency was 35.6 µM (active) in assay [1] and 12.6 µM (active) in assay [2]. Besides, the Potency result in assay [3] and in assay [4] was “inactive” each time.

In the case of `CCN=C1C=CC(=C(c2ccc(N(CC)CC)cc2)c2ccc(N(CC)CC)cc2)c2ccccc21`, the Potency in assay [1] is 15.8 µM (active); in assay [2] it was 25 µM (active); in assay [3], 0.345 µM (active); in assay [4], 8.88 µM (active).

As for `CC(C)(c1cc(Br)c(O)c(Br)c1)c1cc(Br)c(O)c(Br)c1`, the Potency in assay [1] was 31.6 µM (active) and 35.5 µM (active) and 30 µM (active); in assay [4] it was 56.2 µM (active) and inactive. Also, the Potency entry in assay [2] and in assay [3] was “inactive” in each case.

As to `OCCCc1cccnc1`, the Potency entry in assay [1] and in assay [2] was “inactive” each time. Also, in assay [4], the Potency was 15.9 µM (active).

In the case of `CCCCC(CC)COC(=O)c1ccc(O)cc1` (configuration not stated), the Potency was 31.6 µM (active) and 35.6 µM (active) in assay [1]; 31.6 µM (active) and 35.6 µM (active) in assay [2]; 70.7 µM (active) in assay [4].

Turning to `O=C1Nc2ccc(Cl)cc2[C@@](C#CC2CC2)(C(F)(F)F)O1`, the Potency is 15.5 µM (active) in assay [1] and 17.4 µM (active) in assay [2]. In addition, the Potency result in assay [3] and in assay [4] was “inactive” throughout.

As for `CSc1c(Cl)c(Cl)c(Cl)c(Cl)c1Cl`, the Potency result in assay [1], in assay [3] and in assay [4] was “inactive” each time. The Potency in assay [2] was 14.1 µM (active).

Regarding `CNC(=S)NN`, the Potency in assay [1] and in assay [2] was 39.9 µM (active) in each case. The Potency result in assay [3] and in assay [4] was “inactive” in each case.

`CCc1ccc(C)nc1`: the Potency result in assay [1], in assay [2], in assay [3] and in assay [4] was “inactive” in each case.

Take `NC1(c2ccc(-c3nc4ccn5c(=O)[nH]nc5c4cc3-c3ccccc3)cc2)CCC1`: the Potency result in assay [1], in assay [2] and in assay [4] was “inactive” each time.

As for `c1ccc(Sc2ccccc2)cc1`, the Potency entry in assay [1] and in assay [4] was “inactive” each time. Also, the Potency in assay [2] is 31.7 µM (active).

In the case of `COc1ccc(C#N)cc1`, the Potency entry in assay [1] and in assay [3] was “inactive” each time.

As to `Cc1ccc(CCn2c3c(c4cc(Cl)ccc42)CN(C)CC3)cn1`, the Potency result in assay [1] is “inactive”. Further, the Potency in assay [3] was 12 µM (active).

Take `CCCCCCCCCCOCC(O)CN` (configuration not stated): the results for the Potency in assay [1] and in assay [2] were 13.8 µM (active) and 2.88 µM (active), respectively. In addition, the Potency result in assay [4] was “inactive”.

As for `CC(NCCC(c1ccccc1)c1ccccc1)c1ccccc1` (configuration not stated), the results for the Potency in assay [1] and in assay [3] were 15.5 µM (active) and 1.69 µM (active), respectively.

In the case of `CCCCOc1ccc(C(=O)CCN2CCCCC2)cc1`, the Potency in assay [1] was 17.4 µM (active). Further, the Potency result in assay [2] and in assay [4] was “inactive” each time.

For the compound `CC(=O)Nc1ccc(O)cc1`, the Potency result in assay [1] and in assay [3] was “inactive” in each case.
